# Test results published in PMC4336329 (PLoS ONE, 2015).
# Out of some 310,000 compounds screened, about 14,000 (4.5%) showed an effect of 50% or more. Effects have a minus sign here. Only a selection was taken, and strong results are over-represented in it overall.
# Molecular target: human ether-à-go-go-related gene (hERG) potassium channel (human, UniProt Q12809)
# Assay: primary screen, population patch clamp on CHO cells stably expressing hERG; higher = less effect of the substance
# 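Note: peak tail current of the secondary pulse compared with the same well before compound.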
# Sequence of human ether-à-go-go-related gene (hERG) potassium channel (Q12809 whole entry, looked up): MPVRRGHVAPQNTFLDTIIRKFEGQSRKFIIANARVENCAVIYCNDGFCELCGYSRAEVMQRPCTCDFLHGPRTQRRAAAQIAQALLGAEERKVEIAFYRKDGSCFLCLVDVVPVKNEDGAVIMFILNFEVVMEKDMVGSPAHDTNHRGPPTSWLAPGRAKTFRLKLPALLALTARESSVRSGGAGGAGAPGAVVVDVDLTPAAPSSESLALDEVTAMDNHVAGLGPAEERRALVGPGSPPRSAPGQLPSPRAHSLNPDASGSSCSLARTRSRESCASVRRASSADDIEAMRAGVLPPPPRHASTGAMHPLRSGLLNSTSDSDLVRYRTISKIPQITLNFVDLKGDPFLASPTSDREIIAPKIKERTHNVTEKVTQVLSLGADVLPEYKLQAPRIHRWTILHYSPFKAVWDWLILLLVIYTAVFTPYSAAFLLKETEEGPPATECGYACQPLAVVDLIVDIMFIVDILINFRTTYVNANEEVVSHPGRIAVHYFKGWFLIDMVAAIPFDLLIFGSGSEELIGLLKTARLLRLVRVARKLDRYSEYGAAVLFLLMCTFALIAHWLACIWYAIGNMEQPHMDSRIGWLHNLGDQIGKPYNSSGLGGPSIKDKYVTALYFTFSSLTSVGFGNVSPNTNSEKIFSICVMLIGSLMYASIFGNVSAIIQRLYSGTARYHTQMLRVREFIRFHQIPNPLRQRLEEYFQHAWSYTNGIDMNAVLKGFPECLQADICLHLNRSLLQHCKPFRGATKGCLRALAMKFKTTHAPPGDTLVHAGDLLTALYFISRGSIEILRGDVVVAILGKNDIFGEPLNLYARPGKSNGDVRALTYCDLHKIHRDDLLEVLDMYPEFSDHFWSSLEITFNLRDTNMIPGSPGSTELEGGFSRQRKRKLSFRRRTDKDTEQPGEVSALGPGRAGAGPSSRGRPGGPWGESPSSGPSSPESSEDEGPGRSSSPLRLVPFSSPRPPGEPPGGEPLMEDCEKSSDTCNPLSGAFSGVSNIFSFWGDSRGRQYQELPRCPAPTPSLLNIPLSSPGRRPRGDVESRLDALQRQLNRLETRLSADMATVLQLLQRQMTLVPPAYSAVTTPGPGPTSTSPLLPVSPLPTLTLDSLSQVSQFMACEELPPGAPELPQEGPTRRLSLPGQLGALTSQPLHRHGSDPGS
row,SMILES,"hERG current change (%, negative = inhibition) at 10uM [%]"
1,CC(/C=C1\SC(=S)N(CCCC(=O)Nc2ccc(C(=O)O)c(O)c2)C1=O)=C\c1ccccc1,7.47
2,CC(C)c1ccc(OCC(=O)NC2=NCCS2)cc1,1.4
3,CC[n+]1ccc(/C=C/c2c[nH]c3ccccc23)cc1.[Cl-],-6.54
4,O=C(OCC(=O)N1CCN(C(=O)c2ccco2)CC1)c1ccccc1NCCO,12.6
5,Cc1cc(C)c(S(=O)(=O)c2ccccc2Cl)c(=O)[nH]1,10.7
6,O=C(Cc1ccc(Cl)cc1)Nc1ccccc1N1CCN(C(=O)c2ccccc2)CC1,-72.1
7,COc1cc(CN(C)CCc2ccccc2)ccc1OCc1ccccc1,-72
8,COc1ccc(NC(=O)CN(C)C(=O)/C=C/c2cn(-c3ccccc3)nc2-c2ccc(C)cc2)cc1,13.8
9,COc1ccc(Cl)cc1NC(=O)c1ocnc1C,10.1
10,CC(=O)N1CC(C)Sc2ccc(S(=O)(=O)NCc3ccc(F)cc3)cc21 (stereo not shown),-49.6
11,O=S1(=O)C=CC(Nc2ccccc2)C1 (stereo not shown),-76
12,COc1cccc(N2CCN(C(=O)c3nc4nc(C)cc(C)n4n3)CC2)c1,7.28
13,O=C(c1cccc(C(F)(F)F)c1)C1CCCN(C(=O)C2CCOCC2)C1 (stereo not shown),-51.3
14,CCC1CCCCN1CCCNC(=O)c1cn(CC)c2ccc(S(=O)(=O)N(C)C3CCCCC3)cc2c1=O (stereo not shown),-79.8
15,CC(=O)Oc1ccc(-c2cc3ccccc3oc2=O)cc1,0.436
16,Cc1ccccc1OCC(=O)NN1C(=O)C2C3C=CC(O3)C2C1=O (stereo not shown),12.3
17,O=C(COc1ccc([N+](=O)[O-])cc1)NCc1ccncc1,-67.6
18,Cn1c(=O)c2c(nc(CN3CCc4ccccc4C3)n2Cc2ccc(F)cc2)n(C)c1=O,-26.5
19,CN(C)c1ccnc2sc3c(=O)n(-c4ccccc4)cnc3c12,-17.9
20,COc1ccc(OC)c(NS(=O)(=O)c2ccc3c(c2)n(C)c(=O)n3C)c1,-5.85
21,O=C(Nc1ccc(Cl)cc1)C1C2C=CC3(O2)C1C(=O)N(CCN1CCCCC1)C3C(=O)NC1CCCCC1 (stereo not shown),-44.1
22,CN1CCN(c2ccccc2NC(=O)Cc2ccc(Cl)cc2)CC1,-73.4

row,SMILES,"hERG current change (%, negative = inhibition) at 10uM [%]"
1,CC(=O)N1CCN(c2ccccc2NC(=O)COc2ccc(Cl)cc2Cl)CC1,-22.3
2,O=C(O)C(=O)O.O=C(c1ccco1)N1CCN(S(=O)(=O)c2ccc([N+](=O)[O-])cc2)CC1,-39.8
3,CCCCOc1cc(C(=O)NCCN(CC)CC)c2ccccc2n1,-65.9
4,CC(C)CC(=O)Nc1c2c(nn1-c1cccc(Cl)c1)CS(=O)(=O)C2,-40.8
5,COc1ncnc2c1sc1nc(-c3ccccc3)c3c(c12)CCCC3,15.6
6,CCOc1ccc(CN2CCN(Cc3ccsc3)C(CCO)C2)cc1CO (stereo not shown),-39.4
7,CCOCCCNC(=O)C(c1ccc(OC)cc1)N(Cc1ccc2c(c1)OCO2)C(=O)CNC(C)=O (stereo not shown),15.3
8,CCOC(=O)C1CCN(C(=O)Cn2cnc3sc(C)c(S(=O)(=O)N4CCCCC4)c3c2=O)CC1,-35.5
9,CN1CCN(CC(=O)Nc2cc(N(C)C)nc3ccccc23)CC1.Cl,8.25
10,O=C(O)C(=O)O.O=C(c1cccs1)N1CCN(Cc2ccncc2)CC1,-5.94
11,O=C(CN1C(=O)S/C(=C\c2ccc(Cl)cc2)C1=O)NCCCn1ccnc1,-68.2
12,Cc1ccc(C)c2c(SC(C)C(=O)NCc3ccco3)nc(-c3ccccc3)nc12 (stereo not shown),-64.7
13,O=C(O)CCC(=O)N1CCOc2ccc(Cl)cc21,2.92
14,Nc1nnnn1CC(=O)N/N=C/C=C/c1ccccc1,16.1
15,CCOc1ccc(-n2c(=O)c3c4c(sc3n(CC(=O)NCCCOC)c2=O)CCCCC4)cc1,-1.22
16,CCCCn1c(SCC(=O)NCc2ccco2)nc2cc(S(N)(=O)=O)ccc21,-7.32
17,CN(Cc1ccccc1)C(=O)c1ccccc1NC(=O)c1ccccc1,-12.7
18,O=C(CN1C(=O)COc2ccccc21)NCCCN1CCN(Cc2ccccc2)CC1,-11.7
19,Cc1cccc(-n2ncc3c(=O)[nH]c(SCC(=O)NCCC4=CCCCC4)nc32)c1,10.9
20,COc1ccc(C2CC(c3ccccc3)Nc3nc(NC(=O)c4ccco4)nn32)cc1 (stereo not shown),-64.4
21,CC[n+]1c(/C=C(/C)SC)sc2ccccc21.COS(=O)(=O)[O-],5.99
